Among the test systems are DU-145 prostate; K-562 leukemia; MALME-3M melanoma; MDA-MB-231 breast; RXF 393 renal; SF-268 CNS; SF-295 CNS; SF-539 CNS; UACC-257 melanoma; M14 melanoma; HCT-15 colon; HT29 colon; SNB-75 CNS; SNB-19 CNS; U251 CNS; PC-3 prostate; SK-MEL-5 melanoma; UACC-62 melanoma; SK-MEL-28 melanoma; LOX IMVI melanoma.
What all share (test): NCI-60 one-dose screen, 48 h (100 = growth as untreated, 0 = no growth, -100 = all killed)
Conditions in all cases: 10 µM unless noted

The structures appear in SMILES notation. Compounds without any hit were thinned out: in the full panel of roughly 83,000, 20% have a hit.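 Method: cells in 96-well plates; compound added at one concentration; 48 h incubation; percent growth measured; values under 10 scored active.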 A number with no mark means an inactive call. Calls of active or inactive are those of the source.

`C[n+]1c(-c2ccccc2)c2cc(N)ccc2c2ccccc21`: the growth with DU-145 prostate was 43.8%; in the assay on K-562 leukemia it was 33.4%; with MALME-3M melanoma, -19.5% (active); with MDA-MB-231 breast it was 70.8%; with RXF 393 renal it was 58.9%; in the assay with SF-268 CNS, -6.88% (active). For the same molecule, the growth in the assay with SF-295 CNS was 75.6%; in the assay with SF-539 CNS, 28.5%; in the assay on UACC-257 melanoma it was 8.1% (active); with M14 melanoma, 74.3%; in the assay with HCT-15 colon, 101%; with HT29 colon, 31.5%. Moreover, the growth with SNB-75 CNS is -0.792% (active); in the assay on SNB-19 CNS, -2.68% (active); with U251 CNS, 11.6%; in the assay with PC-3 prostate, 58.4%; in the assay with SK-MEL-5 melanoma it was 0.275% (active); in the assay on UACC-62 melanoma, 0.188% (active). In addition, the growth in the assay on SK-MEL-28 melanoma was 10.4%.

As to `CCN(CC)c1ccc2cc(C(Nc3ccc(Cl)cc3)c3nnnn3C(C)(C)C)c(=O)oc2c1` (stereo not given), the growth in the assay with DU-145 prostate is 93.6%; in the assay with K-562 leukemia, 78.9%; in the assay on MALME-3M melanoma it was 98.1%; in the assay with MDA-MB-231 breast, 90.8%; in the assay with RXF 393 renal it was 86.9%; in the assay with SF-268 CNS, 80.6%. Also, the growth with SF-295 CNS was 95.9%; in the assay on SF-539 CNS it was 94.8%; with UACC-257 melanoma it was 92.2%; with M14 melanoma it was 97.6%; with HCT-15 colon, 91.8%; with HT29 colon, 90.7%. Also, the growth was 68.5% in the assay with SNB-75 CNS; 87% in the assay with SNB-19 CNS; 82.6% with U251 CNS; 71.5% in the assay with PC-3 prostate; 80% in the assay with SK-MEL-5 melanoma; 70% in the assay on UACC-62 melanoma. In addition, in the assay with SK-MEL-28 melanoma, the growth is 95.8%.

In the case of `COC(=O)[C@]12CCC(C)(C)C[C@H]1C1=CC[C@@H]3[C@@]4(C)C/C(=C/c5cccnc5)C(=O)C(C)(C)[C@@H]4CC[C@@]3(C)[C@]1(C)CC2`, the growth in the assay with DU-145 prostate is 7.21% [100 µM] (active); with K-562 leukemia it was 5.39% [100 µM] (active); in the assay with MALME-3M melanoma, -79.7% [100 µM] (active); with MDA-MB-231 breast it was -55.7% [100 µM] (active); in the assay with RXF 393 renal, -76.5% [100 µM] (active); in the assay with SF-268 CNS, -5.3% [100 µM] (active). The growth in the assay on SF-295 CNS was -29.8% [100 µM] (active); in the assay on SF-539 CNS, -76.6% [100 µM] (active); with UACC-257 melanoma, -29.2% [100 µM] (active); in the assay with M14 melanoma it was -49.8% [100 µM] (active); in the assay on HCT-15 colon, 0.973% [100 µM] (active); with HT29 colon, -15.9% [100 µM] (active). Further, the growth with SNB-75 CNS was -59.8% [100 µM] (active); with SNB-19 CNS, -23.1% [100 µM] (active); with U251 CNS, -38.2% [100 µM] (active); with PC-3 prostate, -16.3% [100 µM] (active); in the assay with SK-MEL-5 melanoma, -93.9% [100 µM] (active); in the assay on SK-MEL-28 melanoma, -69.5% [100 µM] (active).

For `O=c1[nH]cnc2c1ccn2C1OC(CO)C(O)C1O` (stereo not given), the growth in the assay with DU-145 prostate was 18.4%; in the assay on K-562 leukemia it was 65.4%; in the assay with MALME-3M melanoma it was 81.3%; in the assay on MDA-MB-231 breast, 45.3%; in the assay with RXF 393 renal, 43.1%; in the assay with SF-268 CNS, 76%. The growth with SF-295 CNS is 69.2%; in the assay on SF-539 CNS it was 80.4%; in the assay with UACC-257 melanoma it was 86.2%; in the assay with M14 melanoma, 55.9%; in the assay on HCT-15 colon, 45.5%; with HT29 colon, 65.9%. In addition, the growth in the assay with SNB-75 CNS is 74.6%; in the assay with SNB-19 CNS it was 78.3%; in the assay with U251 CNS, 81.2%; with PC-3 prostate, 36.3%; in the assay with SK-MEL-5 melanoma, 83.1%; with UACC-62 melanoma it was 73.3%. Also, in the assay with SK-MEL-28 melanoma, the growth was 91.2%.

Regarding `COc1ccc(C(=O)CSc2nccc(Nc3ccc(C(=O)O)cc3)n2)cc1`, the growth is 107% in the assay with DU-145 prostate; 115% in the assay with K-562 leukemia; 93% with MALME-3M melanoma; 102% in the assay on MDA-MB-231 breast; 99% with RXF 393 renal; 96.6% in the assay on SF-268 CNS. In addition, the growth with SF-295 CNS is 104%; in the assay with SF-539 CNS, 99.9%; in the assay on UACC-257 melanoma, 96.6%; in the assay on M14 melanoma it was 92.1%; in the assay with HCT-15 colon, 100%; in the assay with HT29 colon, 104%. For the same molecule, the growth is 102% in the assay on SNB-75 CNS; 101% with SNB-19 CNS; 98% in the assay on U251 CNS; 102% in the assay with PC-3 prostate; 93.6% in the assay with SK-MEL-5 melanoma; 101% with LOX IMVI melanoma.

With `CCCN1CC(c2ccc(OC)c(OC)c2)=C(c2cn(C(=O)OCC)c3ccccc23)C1=O`, the growth is 71.9% in the assay with DU-145 prostate; 13.3% with K-562 leukemia; 51.6% in the assay on MALME-3M melanoma; 43.3% with MDA-MB-231 breast; -0.611% (active) in the assay on RXF 393 renal; 58.2% with SF-268 CNS. The growth with SF-295 CNS was 32.4%; with SF-539 CNS, 28.1%; with UACC-257 melanoma, 90.1%; in the assay on M14 melanoma, 70.4%; in the assay on HCT-15 colon, 25.9%; in the assay with HT29 colon, 14.5%. For the same molecule, the growth with SNB-75 CNS was -14.1% (active); in the assay with SNB-19 CNS, 50.3%; in the assay with U251 CNS, 46.7%; in the assay with PC-3 prostate, 32.4%; in the assay on SK-MEL-5 melanoma it was 22.9%; in the assay with LOX IMVI melanoma, 49.6%. For the same molecule, the growth with SK-MEL-28 melanoma was 73.1%.

For the molecule `Cc1cccc(C[C@H](NC(=O)Nc2ccc(Cl)cc2F)C(=O)N[C@@H]2C(=O)N3C[C@H](OC(=O)CCN(C)C)C[C@H]3C(=O)N3CCCC[C@H]3C(=O)N[C@@H](C)C(=O)N3C[C@H](C)C[C@H]3C(=O)O[C@H]2C)c1`, the growth in the assay with DU-145 prostate was 23.7%; in the assay on K-562 leukemia, 15.8%; with MALME-3M melanoma, 27.1%; in the assay on MDA-MB-231 breast, 1.21% (active); with RXF 393 renal, 18.7%; in the assay with SF-268 CNS it was 24.8%. The growth in the assay with SF-295 CNS is 7.95% (active); in the assay with SF-539 CNS it was 35.6%; with UACC-257 melanoma, 16.3%; in the assay on M14 melanoma it was 16.5%; in the assay on HCT-15 colon, 64.8%; with HT29 colon it was 5.77% (active). The growth in the assay with SNB-75 CNS is 13.5%; in the assay with SNB-19 CNS, 21.3%; in the assay on U251 CNS, 22.9%; with PC-3 prostate, 16.7%; with SK-MEL-5 melanoma, 6.65% (active); in the assay on LOX IMVI melanoma it was 23.9%. For the same molecule, the growth in the assay on SK-MEL-28 melanoma was 25.8%.

`CCOC(=O)c1c[nH]n2c(=S)ncnc12`: the growth in the assay on DU-145 prostate is 108%; in the assay on K-562 leukemia it was 106%; with MALME-3M melanoma, 109%; in the assay with MDA-MB-231 breast, 109%; with RXF 393 renal it was 113%; with SF-268 CNS, 98.5%. The growth was 109% with SF-295 CNS; 105% with SF-539 CNS; 102% in the assay on UACC-257 melanoma; 103% in the assay on M14 melanoma; 100% with HT29 colon; 90.7% in the assay with SNB-75 CNS. In addition, the growth with SNB-19 CNS is 96.1%; in the assay with U251 CNS it was 102%; in the assay with PC-3 prostate it was 117%; in the assay with SK-MEL-5 melanoma it was 105%; in the assay with UACC-62 melanoma, 97.5%; in the assay with LOX IMVI melanoma, 96.4%. Further, the growth with SK-MEL-28 melanoma was 108%.
